Measurements taken from the supplement of paper PMC6555819.

Columns and labels:
Assay in all cases: PBM binding z-score (relative to random genomic background probes); higher = stronger binding; sequences stand for … in GC…GCGATTGACAGCGTAGAATGAAGG
[1] = tested on: RARb homodimer (NR concentration 270 nM)
Outline: (§1)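 Binding buffer was PBS pH 7.4 with 2% milk, 0.02% Triton X-100, 1 mM DTT, 0.2 mg/mL BSA and 0.4 mg/ml salmon testes DNA. In it, ligand-free nuclear receptor dimers were incubated 1 h on custom Agilent 4×180K protein-binding microarrays carrying double-stranded probes. Antibodies against each partner (one per run) detected binding, and z-scores were calculated against random background probes after regression normalization of scanned fluorescence.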

[2] = tested on: RARg:RXRa (NR concentration 270 nM, RXRa partner concentration 90 nM)
Outline: as §1

[3] = tested on: RARg homodimer (NR concentration 270 nM)
Outline: as §1

[4] = tested on: RXRa DBDmut IVT, anti-RXR (DBD mutation: RXRa K156A/R161A, NR concentration 90 nM)
Outline: as §1

[5] = tested on: RXRa homodimer (NR concentration 180 nM)
Outline: as §1

[6] = tested on: THRa:RXRa (NR concentration 90 nM, RXRa partner concentration 90 nM)
Outline: as §1

[7] = tested on: THRa homodimer (NR concentration 90 nM)
Outline: as §1

[8] = tested on: VDR homodimer (NR concentration 270 nM)
Outline: as §1

Sequence	PBM binding z-score [1]	PBM binding z-score [2]	PBM binding z-score [3]	PBM binding z-score [4]	PBM binding z-score [5]	PBM binding z-score [6]	PBM binding z-score [7]	PBM binding z-score [8]
ATCTCTAGGTACCCAAGTTCAGTGAATGCCGAAC	1.41	0.712	0.515	1.14	0.528	0.968	0.385	2
AGTCAAAGCTCACTAGGTAACGTAAGATTCAGCT	-0.396	-0.184	-0.065	-0.217	0.00455	0.131	-0.137	-0.474
AGAATGAGGTTATACGTGGATCAGGGAAGAAAGT	1.08	1.69	0.925	1.84	2.1	2.48	1.1	1.21
AATACAGGGTCATCGTTGGCCAGAGTACGCACAG	3.58	5.68	5.14	3.53	6.56	3.95	1.53	3.86
TCGAGTCGGTTACCAATGGGGCATTCAGCTTTCT	0.134	-0.35	-0.367	0.329	-0.284	-0.43	-0.423	-0.105
TCAGACAGGTGCAGGTAACTCAGGTACGCAGTCG	-0.182	-0.0126	-0.0497	0.956	0.745	0.824	0.0725	0.478
AGTCGAAGTTCACTAGGTAACGTAAGATTCAGCT	1.74	2.29	2.93	3.45	1.6	1.05	-0.0118	2.7
TCTTGTCGATCAAGCAGGTTAAGAAAGCCTGAGT	0.296	-0.133	-0.273	0.138	0.0791	0.127	-0.374	-0.0959
ATACCAAGGTGATCGTGAGGTCGTTGTTACTAAC	1.7	1.78	0.637	0.951	1.21	3.27	2.64	3.22
TCATATAGTTAAACAGGTGAAAGTCCGTAAGTTA	0.84	0.464	0.347	1.57	1.04	0.679	0.485	0.667
CGTCCAAGGTTAATGCTAGGTCAGTGAAAGCATT	3.14	4.63	2.64	1.27	1.78	3.44	1.31	0.435
TTACCAAGGAGAAAGGTCGTTGATGCACGCCTTG	1.55	1.43	0.929	0.362	2.29	1.48	-0.13	1.17
TCTTGTAGATCAATAGAGGTTAACAAAGTGCGCT	1.38	1.11	0.826	0.564	1.68	2.62	-0.415	0.462
CCTCGGAGGACAGAAGGTCCGAGCTGTCCGCTTT	-0.0245	-0.392	-0.0646	0.0399	-1.02	-0.359	-0.311	0.0219
TCGCGTAGGTTAGTCGGGGCATTCAGCCAACATA	0.519	0.0765	-0.112	0.21	-0.0315	1.26	-0.0265	0.208
ATCTCTAGGTAAGACTCAGTTGAGTGAAGAACGC	-0.154	0.15	0.0573	0.17	-0.0983	0.492	0.309	0.119
TGAATGCGGTTAAAGATCAGGGAACGTGGCGTCG	-0.707	-0.0436	-0.136	-0.853	0.338	-0.164	-0.454	-0.55

Sequence	PBM binding z-score [1]	PBM binding z-score [2]	PBM binding z-score [3]	PBM binding z-score [4]	PBM binding z-score [5]	PBM binding z-score [6]	PBM binding z-score [7]	PBM binding z-score [8]
ATATGTAGGTTATCGGGTCCTTCAGTTTGCGCAT	0.87	0.677	0.506	0.751	0.855	0.708	0.719	1.51
CCGACTGGGGCAGAAAGGTTACCAGACCATCCGG	2.18	1.75	1.28	-0.651	1.71	0.99	-0.742	-0.568
TTACCAAAGTGAAGGTCGTTGATCCCTCTGTAGA	0.733	0.112	-0.254	0.0594	0.926	0.74	-0.495	0.739
TCTGCTAGGTCAACGCTGGTCAGCTAATCTGCTA	3.46	4.21	5.26	0.991	2.33	3.52	0.43	-0.576
TCTGCTAGGTCAACTATGGTCAGCTAATCTGCTA	3.57	4.26	5.22	1.45	3.13	3.87	0.915	0.149
CCTTACGGGTCAAGGTTATAACACGGGTGGTACG	3.35	5.02	4.89	1.1	5.42	3.06	0.539	1.41
TCAGACAGGTGAAGGTAACACAGGTACGCAGTCG	1.34	0.896	1	1.56	1.54	1.36	0.868	0.48
CCTACTGGGCCAAGGGTCATTGATTCCAATGCTC	3.11	3.67	3.31	-0.197	3.75	2.11	0.000297	1.68
TCTATTAGTTGCAGGGCAACCGACGAGTCCGTTT	0.506	0.104	0.0745	1.28	0.296	0.323	0.293	1.45
TTACCAAGGTGAAGGACGTTGATCCCTCTGTAGA	0.644	0.43	0.524	-0.216	0.672	1.66	0.562	-0.106
TTACCAAGGTGAGCTGAGGGCGTTGATCCAACTC	0.362	-0.0631	-0.0832	-0.14	0.126	3.36	0.287	0.247
ACTAGCAGTCCAAGGGTCACTCAAGATTAGTCCG	3.7	3.72	3.27	0.612	3.58	2.61	0.466	1.15
TAGCCTAGGTCATTGAGCCAGTATAGTACGCATC	2.68	3.9	4.06	1.72	2.9	2.79	0.737	1.03
TGAATGAGGTTAAAGATCAAGGAACGTGGCGTCG	0.599	2.57	1.35	1.24	4.06	2.41	0.289	0.251
TCTTGTAGATCACTAGAGGTTAAGAAAGTGCGCT	1.33	0.919	0.66	0.477	1.6	2.43	-0.317	0.162
TCGAGTAGGTTAGTCGGAGCATTCAGCCAACATA	-0.533	-0.461	-0.343	-0.252	-0.401	-0.658	-0.781	-0.514
GCGAATGGGGCATCAGCAGGTTACCATAACTTAA	0.462	0.664	0.351	0.119	0.257	0.795	0.03	-0.224
